Measured values published in PubChem BioAssay (NCI).
The panel holds about 83,000 compounds, 20% with a hit somewhere; the sample as a whole holds those more often.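 96-well plates, one dose, 48 hours. Percent growth reported; active if below 10.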 Values without a mark were called inactive. Calls of active or inactive are those of the source.

Legend:
Assay in all cases: NCI-60 one-dose screen, 48 h (100 = growth as untreated, 0 = no growth, -100 = all killed)
[1] = tested on: HCT-15 colon; details: 10 µM unless noted
[2] = tested on: HT29 colon; details: 10 µM unless noted
[3] = tested on: SNB-75 CNS; details: 10 µM unless noted
[4] = tested on: SNB-19 CNS; details: 10 µM unless noted
[5] = tested on: U251 CNS; details: 10 µM unless noted
[6] = tested on: PC-3 prostate; details: 10 µM unless noted
[7] = tested on: SK-MEL-5 melanoma; details: 10 µM unless noted
[8] = tested on: UACC-62 melanoma; details: 10 µM unless noted
[9] = tested on: LOX IMVI melanoma; details: 10 µM
[10] = tested on: SK-MEL-28 melanoma; details: 10 µM unless noted
[11] = tested on: SN12C renal; details: 10 µM unless noted
[12] = tested on: UO-31 renal; details: 10 µM unless noted
[13] = tested on: TK-10 renal; details: 10 µM unless noted
[14] = tested on: ACHN renal; details: 10 µM unless noted
[15] = tested on: CAKI-1 renal; details: 10 µM unless noted
[16] = tested on: A498 renal; details: 10 µM unless noted
[17] = tested on: CCRF-CEM leukemia; details: 10 µM unless noted
[18] = tested on: MOLT-4 leukemia; details: 10 µM unless noted
[19] = tested on: SK-MEL-2 melanoma; details: 10 µM unless noted
[20] = tested on: EKVX NSCLC; details: 10 µM unless noted

| SMILES | growth [1] | growth [2] | growth [3] | growth [4] | growth [5] | growth [6] | growth [7] | growth [8] | growth [9] | growth [10] | growth [11] | growth [12] | growth [13] | growth [14] | growth [15] | growth [16] | growth [17] | growth [18] | growth [19] | growth [20] |
| --- | --- | --- | --- | --- | --- | --- | --- | --- | --- | --- | --- | --- | --- | --- | --- | --- | --- | --- | --- | --- |
| FC(F)(F)c1cc(NC2=NCCN=C(Nc3cc(C(F)(F)F)cc(C(F)(F)F)c3)SS2)cc(C(F)(F)F)c1 | 37.8% | 49% | 71.5% | 56.5% | 23.3% | 17.1% | 50.2% | 35.6% | 50.5% | 74.7% | 47.2% | 35.1% | 58.4% | 43.5% | 48.1% | 58% | 28.8% | 51.2% |  |  |
| O=C1C=CC(=O)C2=C1CCCC2 | 92.4% | 109% | 80.2% | 92.7% | 95.5% | 82.7% | 97.5% | 85.5% |  | 108% | 98.7% | 70.9% | 132% | 90% | 79% | 132% | 18.8% | 31.1% | 110% | 69.1% |
| CC(C)N1CC(=O)N2CSCC2C1=O (centres undefined) | 105% | 119% | 99.3% | 121% | 105% | 101% | 104% | 104% |  | 111% | 107% | 96.5% | 109% | 109% | 100% | 123% | 107% | 111% | 115% | 105% |
| CCC12OC(COc3ccccc3)CN1CCN2c1ccccc1 (centres undefined) | 105% [100 µM] | 111% [100 µM] | 84.4% [100 µM] | 96.9% [100 µM] | 101% [100 µM] | 102% [100 µM] | 104% [100 µM] | 89.5% [100 µM] |  | 103% [100 µM] | 96.1% [100 µM] | 75.2% [100 µM] | 146% [100 µM] | 97.3% [100 µM] | 89% [100 µM] | 107% [100 µM] | 101% [100 µM] | 94.5% [100 µM] | 99.4% [100 µM] | 95.2% [100 µM] |
| N#Cc1ccc(OC(=O)Nc2cc(Cl)cc(Cl)c2)cc1 | 3.2% [100 µM] (active) | 2.78% [100 µM] (active) | -9.78% [100 µM] (active) | 15.4% [100 µM] | 4.68% [100 µM] (active) | -9.43% [100 µM] (active) | -94.3% [100 µM] (active) | -33.1% [100 µM] (active) |  | 5.58% [100 µM] (active) | -14% [100 µM] (active) | 5.42% [100 µM] (active) | -4.01% [100 µM] (active) | 0.368% [100 µM] (active) | -27.5% [100 µM] (active) | -19.7% [100 µM] (active) | 2.17% [100 µM] (active) | -14.4% [100 µM] (active) | -42.5% [100 µM] (active) | -2.41% [100 µM] (active) |
| CC(C)c1ccccc1NC(=O)N1CCC(C(C)C)CC1 | 110% | 107% | 89.3% | 107% | 98.1% | 97.9% | 97.4% | 105% | 103% | 106% | 106% | 85.6% | 127% |  | 92.3% |  | 101% | 90.8% |  |  |
| Cc1cccnc1NC1OC(=O)c2ccccc21 (centres undefined) | 96.7% | 104% | 96.5% | 101% | 101% | 114% | 105% | 96.6% | 94.9% | 112% | 105% | 85.8% | 97% | 103% | 99.5% | 94.7% | 104% | 99.3% |  |  |
| CNc1ccccc1C(N)=O | 101% | 103% | 91.8% | 94.8% | 92.8% | 116% | 101% | 93.8% |  | 107% | 94.8% | 75.5% | 105% | 97.1% | 81.4% |  | 102% | 117% | 103% | 98.4% |
| COC(=O)C1(CC(C)=O)NC(=S)NC(=O)C1C#N (centres undefined) | 106% | 104% | 112% | 98.4% | 109% | 119% | 100% | 103% |  | 118% | 101% | 92.2% | 103% | 109% | 94.6% | 147% | 101% | 108% | 119% | 96.4% |
| Cn1c(=O)[nH]c2ccccc2c1=O | 101% | 98.4% | 91% | 94.3% | 93.6% | 130% | 101% | 102% |  | 117% | 96.4% | 95.5% | 94.3% | 105% | 85.3% | 129% | 108% | 122% | 111% | 71.6% |
| C[C@H](CCC[C@H](C)OS(=O)(=O)c1ccccc1)OS(=O)(=O)c1ccccc1 | 101% | 111% | 88% | 94.5% | 108% | 108% | 114% | 89.8% |  | 118% | 99.3% | 78.8% | 103% | 106% | 92.6% | 133% | 120% | 115% | 98.8% | 95.2% |
| Cc1ccc(C)c(CCO)c1 | 112% | 109% | 95.7% | 101% | 90.6% | 95.5% | 90.7% | 103% |  | 105% | 99.9% | 93.7% | 99.6% | 107% | 115% | 85.8% | 119% | 113% | 134% | 112% |
| Cc1cc2c3ccc(C)[n+](C)c3ccc2n1C | 104% | 39.9% | 67.6% | 30.6% | 12.4% | 8.69% (active) | 48.2% | 78.9% |  | 86% | 22.4% | 27.1% | 65.6% | 79.4% | 58.1% |  | 36.7% | 25.2% | 92.4% | 20% |
| CC(C)Sc1ncnc2nc[nH]c12 | 103% | 113% | 115% | 99.5% | 107% | 91.6% | 104% | 93.3% |  | 82.8% | 96.7% |  | 116% | 99.6% | 101% | 59.3% | 111% | 146% | 108% | 94.7% |
| O=C(Nc1c(Cl)cc(Cl)cc1Cl)ON=C1CCCCC1 | 102% | 104% | 94.4% | 108% | 104% | 114% | 101% | 98.7% |  | 106% | 98.4% | 90.2% | 100% | 102% | 97.2% | 105% | 102% | 109% | 107% | 105% |
| CCNC(=O)Oc1ccc[nH]c1=O | 97.9% | 109% | 85.3% | 98.8% | 104% | 96.5% | 95.2% | 96.1% |  | 125% | 104% | 86.6% | 110% | 100% | 95.1% |  | 99% |  | 107% | 103% |
